Reference: PubChem BioAssay (NCATS)
Inconclusive results are not listed. Activity calls are given as the source filed them. The call rests on the fitted dose curve; in most records, active means well fitted inhibition curve with a large enough effect; inconclusive means small, poorly fitted or top-dose-only effect; inactive means flat fitted curve, though single readings scatter.

Legend:
Assay in all cases: qHTS profiling for inhibitors of Plasmodium falciparum proliferation (AID 504749); further: nearly all actives have a fitted effect of over 60% in size
Details in all cases: P. falciparum in erythrocytes, SYBR Green DNA, 72 h; series mostly up to 28.7 µM
ATS95 = tested on: ATS95
Procedure, shortened: (§1)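 SYBR Green fluorescence of parasite DNA, read after lysis and overnight dark incubation, measured growth over 72 h in erythrocyte culture at 0.3% parasitemia and 2.5% hematocrit. Data normalised to DMSO and 0.29 uM artemisinin, with plate-drift correction.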

C2A = tested on: C2A
Procedure, shortened: as §1

CP185 = tested on: CP185
Procedure, shortened: as §1

CP192 = tested on: CP192
Procedure, shortened: as §1

CP194 = tested on: CP194
Procedure, shortened: as §1

CP201 = tested on: CP201
Procedure, shortened: as §1

CP238 = tested on: CP238
Procedure, shortened: as §1

CP252 = tested on: CP252
Procedure, shortened: as §1

CP256 = tested on: CP256
Procedure, shortened: as §1

CP262 = tested on: CP262
Procedure, shortened: as §1

CP266 = tested on: CP266
Procedure, shortened: as §1

CP268 = tested on: CP268
Procedure, shortened: as §1

CP269 = tested on: CP269
Procedure, shortened: as §1

CP305 = tested on: CP305
Procedure, shortened: as §1

CP325 = tested on: CP325
Procedure, shortened: as §1

CP329 = tested on: CP329
Procedure, shortened: as §1

DIV30 = tested on: DIV30
Procedure, shortened: as §1

P94_40 = tested on: P94_40
Procedure, shortened: as §1

PC26 = tested on: PC26
Procedure, shortened: as §1

PC49 = tested on: PC49
Procedure, shortened: as §1

Measured: Potency

C=C1CC[C@H](O)C/C1=C/C=C1\CCC[C@]2(C)[C@@H]([C@H](C)CCCC(C)C)CC[C@@H]12
inactive: all assays above
